Residual activity data for 14 compounds are collected here from ChEMBL document CHEMBL2218924, “A broad activity screen in support of a chemogenomic map for kinase signalling research and drug discovery” (Biochem J, 2013).

The target of test [1] is Mitogen-activated protein kinase 11 (Homo sapiens) (UniProt Q15759). Particulars: at 1 µM.
Test [2] shares this target. Particulars: at 10 µM.
The target of test [3] is T1, Mitogen-activated protein kinase 13 (Homo sapiens) (UniProt O15264).
T1 sequence (whole entry): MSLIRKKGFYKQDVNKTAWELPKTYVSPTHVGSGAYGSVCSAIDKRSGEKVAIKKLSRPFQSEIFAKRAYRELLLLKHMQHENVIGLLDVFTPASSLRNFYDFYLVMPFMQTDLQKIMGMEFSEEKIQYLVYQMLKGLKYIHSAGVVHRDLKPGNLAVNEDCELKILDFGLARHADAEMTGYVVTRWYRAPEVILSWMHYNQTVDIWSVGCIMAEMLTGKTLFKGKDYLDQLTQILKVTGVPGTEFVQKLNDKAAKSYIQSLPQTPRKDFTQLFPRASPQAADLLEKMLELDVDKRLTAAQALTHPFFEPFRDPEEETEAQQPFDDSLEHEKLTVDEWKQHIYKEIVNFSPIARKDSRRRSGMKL
Particulars: at 1 µM.

Test [4] addresses T1, Mitogen-activated protein kinase 13 (Homo sapiens). Particulars: at 10 µM.
In test [5] the target is T2, Serine/threonine-protein kinase Sgk1 (Homo sapiens) (UniProt O00141).
T2 sequence (whole entry): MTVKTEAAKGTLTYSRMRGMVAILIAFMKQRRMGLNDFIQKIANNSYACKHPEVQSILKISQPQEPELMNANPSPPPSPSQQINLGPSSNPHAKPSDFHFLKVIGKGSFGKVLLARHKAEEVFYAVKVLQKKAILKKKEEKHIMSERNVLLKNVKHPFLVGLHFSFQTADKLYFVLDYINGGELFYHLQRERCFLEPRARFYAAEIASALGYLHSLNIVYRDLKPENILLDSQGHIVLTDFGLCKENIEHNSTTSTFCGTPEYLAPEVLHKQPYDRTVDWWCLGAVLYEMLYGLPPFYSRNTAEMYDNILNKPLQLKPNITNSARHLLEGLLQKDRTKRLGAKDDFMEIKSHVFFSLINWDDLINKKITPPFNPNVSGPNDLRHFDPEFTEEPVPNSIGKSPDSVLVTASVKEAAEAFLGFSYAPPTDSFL
Particulars: at 1 µM.

Test [6] has as its target T2, Serine/threonine-protein kinase Sgk1 (Homo sapiens). Particulars: at 10 µM.
Test [7] deals with T3, Serine/threonine-protein kinase Sgk2 (Homo sapiens) (UniProt Q9HBY8).
T3 sequence (whole entry): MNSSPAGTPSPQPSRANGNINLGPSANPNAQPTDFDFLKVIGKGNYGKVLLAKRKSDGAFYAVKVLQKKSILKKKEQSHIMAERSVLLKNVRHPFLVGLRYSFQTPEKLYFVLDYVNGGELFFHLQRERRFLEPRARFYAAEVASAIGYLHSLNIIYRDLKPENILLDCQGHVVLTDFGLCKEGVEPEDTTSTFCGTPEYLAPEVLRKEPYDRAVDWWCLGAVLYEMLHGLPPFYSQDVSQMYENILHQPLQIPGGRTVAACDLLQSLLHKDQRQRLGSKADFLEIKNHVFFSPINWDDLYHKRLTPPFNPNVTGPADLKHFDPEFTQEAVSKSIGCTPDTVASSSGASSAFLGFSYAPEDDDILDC
Particulars: at 1 µM.

The target of test [8] is T4, Serine/threonine-protein kinase Sgk3 (Homo sapiens) (UniProt Q96BR1).
T4 sequence (whole entry): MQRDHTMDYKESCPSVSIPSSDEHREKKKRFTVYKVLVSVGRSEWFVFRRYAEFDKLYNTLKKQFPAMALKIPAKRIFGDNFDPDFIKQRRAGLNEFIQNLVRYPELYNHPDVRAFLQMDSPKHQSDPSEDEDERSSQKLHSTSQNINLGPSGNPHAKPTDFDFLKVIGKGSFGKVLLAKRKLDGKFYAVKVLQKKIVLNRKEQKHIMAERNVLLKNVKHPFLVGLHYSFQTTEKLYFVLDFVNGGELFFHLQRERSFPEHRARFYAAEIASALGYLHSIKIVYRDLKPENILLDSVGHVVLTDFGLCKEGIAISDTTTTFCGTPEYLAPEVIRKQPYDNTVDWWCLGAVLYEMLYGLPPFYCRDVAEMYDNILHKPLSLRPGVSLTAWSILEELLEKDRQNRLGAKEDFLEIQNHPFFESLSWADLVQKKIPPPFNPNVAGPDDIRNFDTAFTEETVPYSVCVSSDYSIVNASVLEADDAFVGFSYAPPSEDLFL
Particulars: at 10 µM.

Test [9] has as its target Serine/threonine-protein kinase SIK1 (Homo sapiens) (UniProt P57059). Particulars: at 10 µM.
Test [10] addresses SRSF protein kinase 1 (Homo sapiens) (UniProt Q96SB4). Particulars: at 1 µM.
Test [11] shares this target. Particulars: at 10 µM.
Test [12] addresses SRSF protein kinase 2 (Homo sapiens) (UniProt P78362). Particulars: at 1 µM.
The target is the same in test [13]. Particulars: at 10 µM.
In test [14] the target is Serine/threonine-protein kinase 33 (Homo sapiens) (UniProt Q9BYT3). Particulars: at 1 µM.
For test [15] the target is unchanged. Particulars: at 10 µM.
Test [16] deals with T3, Serine/threonine-protein kinase Sgk2 (Homo sapiens). Particulars: at 10 µM.
Test [17] addresses Serine/threonine-protein kinase PLK2 (Homo sapiens) (UniProt Q9NYY3). Particulars: at 1 µM.
Test [18] has the same target. Particulars: at 10 µM.
For test [19], the target named is Tyrosine-protein kinase SYK (Homo sapiens) (UniProt P43405). Particulars: at 1 µM.
Test [20] concerns the target Serine/threonine-protein kinase SIK1 (Homo sapiens) (UniProt P57059). Particulars: at 1 µM.

Sequence of Mitogen-activated protein kinase 11 (Homo sapiens) (Q15759 whole entry): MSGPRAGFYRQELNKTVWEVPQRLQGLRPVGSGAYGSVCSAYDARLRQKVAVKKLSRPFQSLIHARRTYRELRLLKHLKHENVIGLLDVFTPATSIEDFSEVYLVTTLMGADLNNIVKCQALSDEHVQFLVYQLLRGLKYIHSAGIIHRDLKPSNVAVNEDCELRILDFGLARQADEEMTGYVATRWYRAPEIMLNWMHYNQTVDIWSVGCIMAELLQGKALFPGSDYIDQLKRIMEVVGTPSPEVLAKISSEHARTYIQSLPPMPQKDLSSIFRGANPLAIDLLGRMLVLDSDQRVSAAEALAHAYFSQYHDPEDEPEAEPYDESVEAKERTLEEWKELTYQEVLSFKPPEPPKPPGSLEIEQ
Sequence of Serine/threonine-protein kinase SIK1 (Homo sapiens) (P57059 whole entry): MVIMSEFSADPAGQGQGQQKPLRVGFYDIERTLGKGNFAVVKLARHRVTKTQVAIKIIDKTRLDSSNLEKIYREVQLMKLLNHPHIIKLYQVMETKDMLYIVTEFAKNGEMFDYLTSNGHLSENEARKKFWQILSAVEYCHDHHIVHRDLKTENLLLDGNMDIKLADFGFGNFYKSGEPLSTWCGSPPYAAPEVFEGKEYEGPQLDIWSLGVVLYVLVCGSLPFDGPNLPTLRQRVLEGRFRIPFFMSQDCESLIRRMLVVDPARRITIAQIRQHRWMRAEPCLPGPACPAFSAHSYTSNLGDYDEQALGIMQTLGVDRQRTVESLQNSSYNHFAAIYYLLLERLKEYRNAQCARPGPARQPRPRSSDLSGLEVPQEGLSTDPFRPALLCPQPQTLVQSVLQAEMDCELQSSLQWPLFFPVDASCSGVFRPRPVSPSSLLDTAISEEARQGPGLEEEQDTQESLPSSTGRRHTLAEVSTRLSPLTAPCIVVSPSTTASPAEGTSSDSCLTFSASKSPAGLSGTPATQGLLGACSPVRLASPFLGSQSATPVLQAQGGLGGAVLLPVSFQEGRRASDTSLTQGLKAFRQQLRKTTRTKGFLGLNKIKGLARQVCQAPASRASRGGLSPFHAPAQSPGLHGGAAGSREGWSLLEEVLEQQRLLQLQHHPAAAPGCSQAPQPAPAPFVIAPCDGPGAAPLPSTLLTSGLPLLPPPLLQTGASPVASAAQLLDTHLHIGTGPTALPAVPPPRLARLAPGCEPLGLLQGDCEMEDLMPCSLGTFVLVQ
Sequence of Serine/threonine-protein kinase 33 (Homo sapiens) (Q9BYT3 whole entry, looked up): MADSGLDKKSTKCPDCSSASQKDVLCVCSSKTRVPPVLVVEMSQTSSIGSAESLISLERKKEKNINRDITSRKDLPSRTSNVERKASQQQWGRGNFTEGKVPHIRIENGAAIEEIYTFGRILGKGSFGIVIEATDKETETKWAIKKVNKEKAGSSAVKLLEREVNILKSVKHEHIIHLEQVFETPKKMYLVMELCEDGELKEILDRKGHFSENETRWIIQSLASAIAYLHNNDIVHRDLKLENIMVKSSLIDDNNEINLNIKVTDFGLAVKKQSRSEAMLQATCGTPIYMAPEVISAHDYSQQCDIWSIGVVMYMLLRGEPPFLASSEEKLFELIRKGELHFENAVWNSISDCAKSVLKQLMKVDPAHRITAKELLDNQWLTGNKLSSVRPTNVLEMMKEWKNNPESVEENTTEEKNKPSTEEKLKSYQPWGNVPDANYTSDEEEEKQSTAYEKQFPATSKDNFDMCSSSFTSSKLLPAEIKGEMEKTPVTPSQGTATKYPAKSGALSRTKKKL
Sequence of SRSF protein kinase 2 (Homo sapiens) (P78362 whole entry, looked up): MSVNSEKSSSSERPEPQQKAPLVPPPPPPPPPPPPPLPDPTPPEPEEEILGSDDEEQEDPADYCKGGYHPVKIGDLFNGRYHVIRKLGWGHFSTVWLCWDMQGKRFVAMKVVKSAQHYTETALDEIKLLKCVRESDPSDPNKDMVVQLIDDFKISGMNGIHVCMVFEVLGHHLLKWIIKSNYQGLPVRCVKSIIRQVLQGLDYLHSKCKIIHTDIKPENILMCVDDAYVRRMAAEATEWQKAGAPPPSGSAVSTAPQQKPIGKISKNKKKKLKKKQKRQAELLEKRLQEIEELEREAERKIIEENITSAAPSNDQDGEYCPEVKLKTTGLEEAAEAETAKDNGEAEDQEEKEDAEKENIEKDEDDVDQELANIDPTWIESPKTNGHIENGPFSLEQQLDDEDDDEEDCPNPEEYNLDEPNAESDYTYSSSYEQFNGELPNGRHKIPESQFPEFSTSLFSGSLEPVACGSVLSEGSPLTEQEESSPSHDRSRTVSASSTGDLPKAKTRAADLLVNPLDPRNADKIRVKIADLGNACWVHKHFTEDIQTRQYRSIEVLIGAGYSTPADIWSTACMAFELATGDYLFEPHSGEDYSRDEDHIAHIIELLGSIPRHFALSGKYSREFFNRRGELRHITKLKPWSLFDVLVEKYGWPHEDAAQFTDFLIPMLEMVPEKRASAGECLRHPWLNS
Sequence of SRSF protein kinase 1 (Homo sapiens) (Q96SB4 whole entry): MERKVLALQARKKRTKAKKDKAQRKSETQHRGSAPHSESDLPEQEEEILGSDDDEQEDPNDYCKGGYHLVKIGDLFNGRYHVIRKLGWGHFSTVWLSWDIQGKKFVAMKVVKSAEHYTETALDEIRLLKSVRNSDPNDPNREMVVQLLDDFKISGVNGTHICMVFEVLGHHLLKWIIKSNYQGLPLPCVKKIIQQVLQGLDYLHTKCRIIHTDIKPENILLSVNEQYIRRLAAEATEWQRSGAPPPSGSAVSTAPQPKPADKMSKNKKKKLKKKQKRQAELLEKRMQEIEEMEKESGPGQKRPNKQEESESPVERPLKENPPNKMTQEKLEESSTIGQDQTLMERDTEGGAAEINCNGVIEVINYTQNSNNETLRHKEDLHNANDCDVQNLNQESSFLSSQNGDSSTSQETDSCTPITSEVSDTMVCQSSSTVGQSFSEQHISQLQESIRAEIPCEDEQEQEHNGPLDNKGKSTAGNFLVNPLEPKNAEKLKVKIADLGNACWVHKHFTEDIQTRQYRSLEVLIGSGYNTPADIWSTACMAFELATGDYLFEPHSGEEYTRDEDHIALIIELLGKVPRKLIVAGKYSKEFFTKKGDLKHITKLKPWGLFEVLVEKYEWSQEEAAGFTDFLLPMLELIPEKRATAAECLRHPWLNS
Sequence of Serine/threonine-protein kinase PLK2 (Homo sapiens) (Q9NYY3 whole entry, looked up): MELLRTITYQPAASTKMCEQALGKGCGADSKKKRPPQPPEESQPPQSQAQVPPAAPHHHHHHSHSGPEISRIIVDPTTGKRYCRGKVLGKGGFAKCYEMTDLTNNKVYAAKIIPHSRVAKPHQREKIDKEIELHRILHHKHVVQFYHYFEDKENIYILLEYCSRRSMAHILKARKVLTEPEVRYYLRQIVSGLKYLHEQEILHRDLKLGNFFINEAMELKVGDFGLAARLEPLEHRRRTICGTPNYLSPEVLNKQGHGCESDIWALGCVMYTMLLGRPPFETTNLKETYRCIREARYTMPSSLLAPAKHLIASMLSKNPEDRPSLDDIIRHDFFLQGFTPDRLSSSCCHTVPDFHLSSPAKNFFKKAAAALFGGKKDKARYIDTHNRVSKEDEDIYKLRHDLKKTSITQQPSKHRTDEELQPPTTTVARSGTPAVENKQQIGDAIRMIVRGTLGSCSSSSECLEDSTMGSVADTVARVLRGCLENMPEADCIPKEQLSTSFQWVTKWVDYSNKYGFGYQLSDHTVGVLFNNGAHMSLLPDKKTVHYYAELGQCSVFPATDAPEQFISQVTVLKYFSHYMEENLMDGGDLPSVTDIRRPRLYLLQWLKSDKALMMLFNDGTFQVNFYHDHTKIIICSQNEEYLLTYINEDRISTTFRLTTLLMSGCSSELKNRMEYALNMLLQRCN

As to `Cn1sc(=O)n(Cc2ccccc2)c1=O`, the residual activity in [1] turned out to be 89%; in [2], 89%; in [3], 100%; in test [4], 98%; in test [5], 91%; in [6] it was 96%. In addition, the residual activity in test [7] stood at 91%; in test [8], 86%; in [9], 83%; in [10], 83%; in test [11] it was 91%; in test [12], 93%. The residual activity in test [13] stood at 76%; in test [14] it was 95%; in test [15] it was 88%.

With `NC(=O)c1ccc(-c2nc(-c3ccc4c(c3)OCCO4)c(-c3ccccn3)[nH]2)cc1`, the residual activity in test [1] was 93%; in test [2], 88%; in test [5], 98%; in test [6], 90%; in [7], 97%; in test [16], 89%. Further, the residual activity in test [12] was determined as 91%; in [13], 95%; in test [17], 93%; in test [18] it was 100%.

Take `O=C(CCCc1ccc(-c2ccccc2F)cc1)Nc1ccc(O)cc1`: the residual activity in test [1] amounted to 105%; in test [2], 95%; in test [3], 105%; in test [4], 96%; in test [5] it was 83%; in test [6], 179%. Moreover, the residual activity in test [7] is 131%; in test [16], 135%; in test [12] it was 106%; in [13], 100%; in [14], 100%; in test [15], 108%. Further, the residual activity in [17] is 109%; in [18], 106%; in [19] it was 100%.

As to `O=C(O)/C=C/c1cc(Br)c(Br)c(Br)c1Br`, the residual activity in test [1] worked out at 107%; in test [2], 126%; in test [3], 103%; in [4], 93%; in [5] it was 100%; in test [6], 49%. Besides, the residual activity in test [7] was found to be 83%; in test [16], 41%; in test [8], 84%; in test [9] it was 98%; in [12], 103%; in test [13], 89%. Besides, the residual activity in test [14] is 103%; in test [15] it was 99%; in test [17], 39%; in [19], 108%.

As to `Fc1ccc(-c2nc3n(c2-c2ccncc2)CCS3)cc1`, the residual activity in test [1] amounted to 80%; in test [2], 23%; in [20], 139%; in [11], 93%; in test [13], 79%.

As for `O=c1c(-c2ccc(F)cc2)c(-c2ccncc2)[nH]n1-c1ccc(Cl)cc1`, the residual activity in test [1] was determined as 23%; in [2] it was 5%; in test [6], 101%; in test [20] it was 141%; in test [19], 41%.

For the compound `COc1cc2c(cc1OC)-c1n[nH]c(Nc3cccc(F)c3)c1C2`, the residual activity in test [1] was determined as 60%; in test [2], 25%; in test [3], 102%; in [4], 74%; in test [5], 70%; in [7], 109%. In addition, the residual activity came out at 98% in test [16]; 4% in test [20]; 5% in test [9]; 105% in [11]; 117% in test [19].

Turning to `COc1ccc(-c2cnc3c(-c4ccsc4)cnn3c2)cc1`, the residual activity worked out at 94% in test [1]; 95% in test [2]; 99% in test [5]; 94% in [6]; 97% in test [7]; 83% in test [16]. Further, the residual activity in test [20] was 87%; in [9] it was 2%; in test [14], 95%; in test [15] it was 96%; in [19], 127%.

`NC(=O)Nc1sc(-c2ccc(F)cc2)cc1C(N)=O`: the residual activity in [1] was determined as 89%; in test [2], 68%; in test [3] it was 90%; in test [4], 73%; in test [8], 85%; in test [20], 28%. The residual activity in test [9] was determined as 5%; in test [10], 105%; in test [11], 78%; in test [12], 102%; in test [13] it was 75%; in [14] it was 89%. In addition, the residual activity in test [15] amounted to 63%; in test [17] it was 101%; in test [18], 73%.

In the case of `CCOC(=O)c1c(C)[nH]c(/C=C2\C(=O)Nc3ccccc32)c1C`, the residual activity in test [1] amounted to 98%; in test [2], 77%; in test [7] it was 82%; in test [16], 76%; in test [9] it was 91%; in [10], 92%. The residual activity in [11] is 97%; in test [12], 93%; in test [13] it was 89%; in test [14], 89%; in [15], 97%.

As for `Nc1ncnc2[nH]nc(Nc3ccc(F)cc3)c12`, the residual activity in test [1] is 103%; in test [3], 103%; in [4] it was 94%; in test [5], 94%; in [6], 74%; in test [7], 113%. Also, the residual activity in [16] is 43%; in test [8], 80%; in [20], 48%; in test [9] it was 6%; in test [10] it was 95%; in test [11] it was 79%. Moreover, the residual activity in test [12] came out at 104%; in test [14], 100%; in test [15], 94%; in test [17], 102%; in test [18], 95%; in [19], 91%.

Turning to `O=C(c1ccccc1)c1ccc(N2CCOCC2)cc1O`, the residual activity in [1] amounted to 96%; in test [2] it was 91%; in [5], 79%; in [6], 95%; in test [7], 134%; in test [16] it was 68%. The residual activity worked out at 88% in [8]; 97% in test [20]; 95% in test [9]; 100% in test [12]; 94% in test [13]; 89% in test [14]. For the same compound, the residual activity in [15] was found to be 98%; in test [19] it was 124%.

As for `CN([C@@H](Cc1ccc(OS(=O)(=O)c2cccc3cnccc23)cc1)C(=O)N1CCN(c2ccccc2)CC1)S(=O)(=O)c1cccc2cnccc12`, the residual activity in test [1] worked out at 113%; in test [3], 81%; in test [5], 123%; in test [8] it was 83%; in test [9], 124%; in test [11] it was 86%. The residual activity in test [17] was determined as 100%; in [18] it was 99%.

For the compound `CSc1nc(-c2ccc(F)cc2)c(-c2ccnc(NC(C)c3ccccc3)c2)[nH]1` (configuration not stated), the residual activity in test [1] is 10%; in [2], -2%; in [16], 91%; in [20], 144%; in test [9], 87%; in test [10], 94%. In addition, the residual activity in test [11] is 84%; in [12], 91%; in [13], 87%; in test [14] it was 92%; in test [15] it was 93%; in test [18], 87%. The residual activity in test [19] is 101%.
